{"source": "ChEMBL document CHEMBL4513216", "about": "“Probing the Open Global Health Chemical Diversity Library for Multistage-Active Starting Points for Next-Generation Antimalarials” (ACS Infect Dis, 2020)", "note": "In all, about 69,000 compounds went through this assay and about 8,600 (12%) showed an effect of 50% or more. The list comes from a sample in which strong results are over-represented; it also holds similar structures and randomly drawn compounds.", "data": [{"test_system": "Plasmodium berghei", "experiment": "Screen against P. berghei liver stage (PbLuc), transformed with Luciferase, at 10uM", "type": "functional, HepG2", "conditions": "tested at 10 uM", "units": {"INHIBITION": "%"}, "values": [{"compound": "Cn1ccc2cc(C(=O)N3CC[C@@]4(O)CCCC[C@H]4C3)ccc21", "INHIBITION": -4.87}, {"compound": "O=C(Nc1ccc(Br)cc1F)c1ccc(N2CCCCC2)nn1", "INHIBITION": 10.8}, {"compound": "Cc1cc(Br)c(O)c(-c2nc(N3CCOCC3)sc2C)c1", "INHIBITION": 33.7}, {"compound": "Cc1cnc(C)c(N2C[C@H]3OC(=O)N(C4CCCC4)[C@H]3C2)n1", "INHIBITION": 68.1}, {"compound": "CCCC1CN(CCOc2ccccc2)C(=O)c2cccnc2O1", "note": "(configuration not stated)", "INHIBITION": 44.2}, {"compound": "COc1c(CNC2CCCOc3ccccc32)c(C(C)C)nn1C", "note": "(configuration not stated)", "INHIBITION": 15.3}, {"compound": "Cc1cc(=O)[nH]c(-n2nc(-c3ccccc3)cc2N)n1", "INHIBITION": 65.2}, {"compound": "Cc1nc(CN(Cc2cccs2)C2CCS(=O)(=O)C2)oc1C", "note": "(configuration not stated)", "INHIBITION": 19.5}, {"compound": "OCCN1CCN(Cc2cc3c(cc2Br)OCCO3)CC1", "INHIBITION": 31.5}, {"compound": "CCS(=O)(=O)N[C@@H]1CN(Cc2cc(C)on2)C[C@@H]2CCCO[C@@H]21", "INHIBITION": 21}, {"compound": "Cc1nc2oc(C(=O)N3CCCC3)c(N)c2c2c1CCCC2", "INHIBITION": 16}, {"compound": "O=S(=O)(C1CC1)N1C[C@@H]2COC[C@]2(COc2ccccn2)C1", "INHIBITION": 26.3}, {"compound": "Fc1ccccc1CN1C[C@H](OCC2CCOCC2)[C@H]2OCCC[C@H]21", "INHIBITION": -28.8}, {"compound": "COc1c(CNCCNC(=O)c2ccccc2F)c(C)nn1C", "INHIBITION": -7.31}, {"compound": "CC(CNC(=O)N1CCNC(=O)CC1)Cc1cccs1", "note": "(configuration not stated)", "INHIBITION": 51.1}, {"compound": "O=C(CC[C@@H]1CCCN2CCCC[C@H]12)NCCc1cc(O)ncn1", "INHIBITION": 26.8}, {"compound": "O=C1CCCN1CCN1CCCC(c2ccn[nH]2)C1", "note": "(configuration not stated)", "INHIBITION": -24.2}, {"compound": "Cc1noc2nc3c(c(C(=O)/N=c4\\[nH]ncs4)c12)CCC3", "INHIBITION": 32.8}, {"compound": "Cc1ccc2oc(C(=O)N3CCCC(n4cccn4)C3)cc2n1", "note": "(configuration not stated)", "INHIBITION": -32.55}, {"compound": "CCc1nc(CNC2CCN(c3ccc(OC)cc3)CC2)cs1", "INHIBITION": 34}, {"compound": "CN(C)C(=O)[C@@H]1C[C@@H]2CCN(Cc3nccs3)C[C@@H]2O1", "INHIBITION": 19.9}, {"compound": "CNC(=O)N1C[C@@H]2C[C@H](C(=O)Nc3ccccc3)[C@H](C1)O2", "INHIBITION": 62}, {"compound": "O=C(CCc1nnc(-c2ccccc2)o1)N1CCCC1c1ccc[nH]1", "note": "(configuration not stated)", "INHIBITION": -14.9}, {"compound": "c1csc(N2CCCN(c3ncnc4sccc34)CC2)n1", "INHIBITION": 66.8}, {"compound": "O=C(NCCCn1ccnc1)N1CCCC1c1ccncc1", "note": "(configuration not stated)", "INHIBITION": 37}, {"compound": "CC(C(=O)N1CCCC1)N1CCN(c2ncc(Cl)cn2)CC1", "note": "(configuration not stated)", "INHIBITION": 13.8}, {"compound": "CNc1cc(N2CCCC2CNCc2ccc(Cl)o2)ncn1", "note": "(configuration not stated)", "INHIBITION": 56.9}, {"compound": "Cn1ccnc1CN1CCN(Cc2cc(C#N)ccc2F)CC1", "INHIBITION": 35.3}, {"compound": "O=C(c1n[nH]c2c1CN(C1CCOC1)CC2)N1CCOCC1", "note": "(configuration not stated)", "INHIBITION": 9.97}, {"compound": "CCCNC(=O)c1[nH]nc(C2CC2)c1Br", "INHIBITION": -59.9}, {"compound": "Cc1ccc(-c2nnc(CN3CC(n4cc(C)cn4)C3)o2)cc1", "INHIBITION": -9.72}, {"compound": "Cc1ccc(CN2CCOC3(CCN(C(=O)C4CC=CC4)CC3)C2)cc1", "INHIBITION": 55.6}, {"compound": "CCc1nnc(Nc2cccc(C3CCN(CCO)CC3)n2)s1", "INHIBITION": 55.7}, {"compound": "O=C(C1CCCC1)N1CC2(CCN(C3COC3)C2)Cc2ccccc21", "note": "(configuration not stated)", "INHIBITION": 10.1}, {"compound": "Cc1n[nH]cc1CNC1CCN(c2cccc(C(F)(F)F)c2)CC1", "INHIBITION": 78.6}, {"compound": "Cc1cc(NCCc2c(C)n[nH]c2C)nc(-c2cccnc2)n1", "INHIBITION": 16.69}, {"compound": "Cc1nc(COC[C@@H]2CC[C@H]3[C@H](CCN3c3ccccn3)O2)cs1", "INHIBITION": -106}, {"compound": "CCC[C@@H]1CN(Cc2cc3c(cc2OC)OCO3)C[C@H]1C(=O)O", "INHIBITION": 35.1}, {"compound": "COc1cc(NCc2ccc(Cl)cc2)c(-c2nn[nH]n2)cc1OC", "INHIBITION": 22.6}, {"compound": "Cc1ccc(C(=O)N2CCC3(CC2)CCN(CCN(C)C)C3=O)cn1", "INHIBITION": 28.2}, {"compound": "CN1C[C@H](O)[C@]2(CCN(Cc3ccc(F)c(F)c3)C2)S1(=O)=O", "INHIBITION": 54}, {"compound": "O=C(CO)N1CCC(c2cncc(-c3cccc(Cl)c3)n2)CC1", "INHIBITION": 46.6}, {"compound": "CC(C)NC(=O)N(C)C(c1cccc(F)c1)c1ccccn1", "note": "(configuration not stated)", "INHIBITION": -132}, {"compound": "Cc1cc(C(=O)NC2CCC3(CCC(=O)N3)CC2)no1", "note": "(configuration not stated)", "INHIBITION": -20.8}, {"compound": "Cc1sc2nc(C(F)(F)F)nc(N3CCC(NS(C)(=O)=O)CC3)c2c1C", "INHIBITION": 34.4}, {"compound": "Cc1nc(C)n(CC2CCCN(CCc3ccccc3)C2)n1", "note": "(configuration not stated)", "INHIBITION": 38.8}, {"compound": "Cc1noc(C)c1CCC(=O)N1CCCN(Cc2cscn2)CC1", "INHIBITION": -5.51}, {"compound": "Cc1nc(N2CCOCC2)nc2c1COCC21CCN(CC2CC2)C1", "note": "(configuration not stated)", "INHIBITION": 36.9}, {"compound": "Cn1cc(CN2CC[C@H]3OCC[C@@H](C(=O)NCc4ccco4)[C@@H]3C2)cn1", "INHIBITION": 5.96}, {"compound": "CC(C)Nc1cc(-c2c[nH]nc2C2CCN(C(=O)C3CCC3)C2)ccn1", "note": "(configuration not stated)", "INHIBITION": 88.45}, {"compound": "CO[C@H]1CN(C(=O)c2ccc3oc(C)cc3c2)CC[C@@]12CCCO2", "INHIBITION": 21.6}, {"compound": "Cc1ccn(CCC(=O)NC(C)Cc2ccco2)n1", "note": "(configuration not stated)", "INHIBITION": 24.5}]}]}
